TWEAK-Fn14 inh: inhibitors of TWEAK-Fn14 signaling, primary screen, luciferase reporter cells, uHTS; TWEAK-stimulated Fn14 reporter cells, luciferase luminescence, 8 h; inhibition, % at 10 µM; actives 2% (n = 360,000); AID 1159606, 2016; in the data active = inhibition above about 50%
CF NFkB block: inhibitors of PAF-induced NF-kB signaling, primary screen, cell-based, GFP fluorescence, uHTS | KKLEB NF-kB-GFP reporter, GFP fluorescence overnight | inhibition, % at 5 µM | actives 0.86% (n = 360,000) | AID 588850, 2011;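 active = at least 50% inhibition at 5 µM, scaled per plate between neutral and stimulator controls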;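 also: PAF is a Pseudomonas aeruginosa culture filtrate used as stimulus; plate controls were PAF-stimulated DMSO wells for no effect and unstimulated DMSO wells for full effect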
KKLEB tox: cytotoxicity in KKLEB CF airway cells, primary screen, cytotoxicity control for CF NF-kB inhibitor project, cell-based, uHTS, fluorescence assay plates | KKLEB CF airway cells viability, ATPlite luminescence, overnight; hits give low values; cells stimulated with P. aeruginosa culture filtrate | activity change (cytotoxicity), % at 5 µM | actives 0.36% (n = 360,000) | AID 602141, 2011;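 active = corrected activity change at or below -50% at 5 µM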
HIF-2a inh: HIF-2a reporter inhibitors, primary screen, luminescence, 786-0 RCC cells; AID 624352, 2012; actives 0.72% (n = 360,000); inhibition, % at 18.8 µM; 786-0 RCC cells HIF-2a reporter, luciferase luminescence, overnight;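 active = inhibition of the luminescence signal of 40% or more relative to plate controls, in a single-dose primary screen at 18.75 µM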
Peg3 prom inh: Peg3 promoter-driven luciferase inhibitors, primary screen, cell-based, HeLa, luciferase luminescence; HeLa PEG-Prom luciferase reporter, overnight; inhibition, % at 20 µM; actives 1.7% (n = 360,000); AID 588405, 2011;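 active = inhibition of at least 50% at 20 µM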
TROY signal inh: inhibitors of TROY-driven NF-kB signaling, primary screen, Q293 LMP1-TROYcd cells, NF-kB luciferase, uHTS; Q293 LMP1-TROYcd NF-kB luciferase reporter, 4 h; inhibition, % at 10 µM; actives 0.98% (n = 360,000); AID 1347056, 2019;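 active = compounds whose plate-normalised and pattern-corrected inhibition of the luciferase reporter signal at the single screening dose is 50% or more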
* marks the source's active call; other numbers are inactive results. An excerpt weighted towards active compounds, which were near 4% of everything screened.

COc1cc(F)cc(-c2ccc3c(c2)c(C#Cc2ccsc2)c(-c2cc(OC)cc(OC)c2)n3C)c1 was read as TWEAK-Fn14 inh -10, CF NFkB block 24, KKLEB tox -10, HIF-2a inh 5, Peg3 prom inh -17 and TROY signal inh -2.
`O=C1NC(=O)/C(=C\c2ccc(N3CCOCC3)o2)N1` gave TWEAK-Fn14 inh -22, CF NFkB block 5, KKLEB tox 2, HIF-2a inh -12, Peg3 prom inh -10 and TROY signal inh 2.
For O=C(COC(=O)c1ccc2c(c1)OCCO2)NCCC1=CCCCC1 the results were TWEAK-Fn14 inh 96*, CF NFkB block 0, KKLEB tox 10, HIF-2a inh -49, Peg3 prom inh -33 and TROY signal inh 37.
Screening CN1CCN(C(=O)CCN2C(=O)/C(=C\c3ccccc3F)SC2=S)CC1 returned TWEAK-Fn14 inh 10, CF NFkB block 55*, KKLEB tox -4, HIF-2a inh 2, Peg3 prom inh 29 and TROY signal inh -5.
For CC(C)(C)c1ccc(S(=O)(=O)/N=C2\C=C(NS(=O)(=O)c3ccccc3)C(=O)c3ccccc32)cc1 the results were TWEAK-Fn14 inh 14, CF NFkB block 82*, KKLEB tox -16, HIF-2a inh -10, Peg3 prom inh 29 and TROY signal inh 11.
For C=CCc1cc(C(=O)N2CCCCC2)ccc1O the results were TWEAK-Fn14 inh 14, CF NFkB block 51*, KKLEB tox -6, HIF-2a inh 12, Peg3 prom inh -6 and TROY signal inh 19.
O=C(CN1CCCC1c1ccc2c(c1)OCCO2)NC(=O)Nc1ccccc1 (stereo not drawn) was read as TWEAK-Fn14 inh 68*, CF NFkB block 11, KKLEB tox -20, HIF-2a inh -29, Peg3 prom inh -29 and TROY signal inh 60*.
`CCc1nnc(NC(=O)c2ccc(Cl)c(S(=O)(=O)N3CCc4ccccc43)c2)s1` gave TWEAK-Fn14 inh -9, CF NFkB block 14, KKLEB tox 4, HIF-2a inh 10, Peg3 prom inh 9 and TROY signal inh 61*.
Screening COc1ccc([C@@H]2C[C@H]3[C@@H](CN2S(=O)(=O)c2ccccc2)C(=O)C[C@@H](c2cccc(Cl)c2)N3S(=O)(=O)c2ccc(C)cc2)cc1 returned TWEAK-Fn14 inh -20, CF NFkB block 9, KKLEB tox -9, HIF-2a inh 16, Peg3 prom inh 5 and TROY signal inh -10.
`CC(C)n1cc(/C=C2\NC(=O)N(c3cccc(Cl)c3)C2=O)c2ccccc21` gave TWEAK-Fn14 inh 19, CF NFkB block 12, KKLEB tox -14, HIF-2a inh 4, Peg3 prom inh 30 and TROY signal inh 12.
For COc1cc2c(cc1NC(=O)Cc1ccc(C)cc1)oc1ccccc12 the results were TWEAK-Fn14 inh -10, CF NFkB block 4, KKLEB tox -11, HIF-2a inh -305, Peg3 prom inh -227 and TROY signal inh -77.
For COc1ccccc1CCNC(=O)c1cc(-c2ccccn2)nc2ccccc12 the results were TWEAK-Fn14 inh 8, CF NFkB block -21, KKLEB tox 1, HIF-2a inh -1, Peg3 prom inh 51* and TROY signal inh 15.
Screening COc1ccc(-c2nn(-c3ccccc3)cc2/C=C/C(=O)OCC(=O)Nc2ccccc2C#N)cc1 returned TWEAK-Fn14 inh -43, CF NFkB block 67*, KKLEB tox -70*, HIF-2a inh 18, Peg3 prom inh 48 and TROY signal inh 15.
`COc1ccc(-n2sc3c(c2=S)-c2cc(OC)ccc2NC3(C)C)cc1` gave TWEAK-Fn14 inh 0, CF NFkB block 9, KKLEB tox -8, HIF-2a inh 41*, Peg3 prom inh 8 and TROY signal inh 9.
For CC(=O)c1ccc(NS(=O)(=O)Cc2ccc(Cl)cc2)cc1 the results were TWEAK-Fn14 inh 37, CF NFkB block 1, KKLEB tox -6, HIF-2a inh -5, Peg3 prom inh -6 and TROY signal inh 63*.
Screening Cc1ccc(-c2nc(C(=O)NCC3CCCO3)cc3c2[nH]c2ccccc23)cc1 (stereo not drawn) returned TWEAK-Fn14 inh 53*, CF NFkB block 30, KKLEB tox -17, HIF-2a inh -3, Peg3 prom inh 68* and TROY signal inh 15.
`Cn1nnnc1SCc1csc(Nc2ccccc2)n1` gave TWEAK-Fn14 inh 4, CF NFkB block -12, KKLEB tox -2, HIF-2a inh -150, Peg3 prom inh -167 and TROY signal inh -11.
Screening [N-]=[N+]=NC1C[C@H](n2ccc(=O)[nH]c2=O)O[C@@H]1CO (stereo partly drawn) returned TWEAK-Fn14 inh -5, CF NFkB block 6, KKLEB tox -61*, HIF-2a inh 6, Peg3 prom inh -7 and TROY signal inh -7.
COc1ccccc1CNc1nc(NC(C)C)nc2cc(-c3ccccc3)sc12 was read as TWEAK-Fn14 inh 11, CF NFkB block 13, KKLEB tox 4, HIF-2a inh -18, Peg3 prom inh 75* and TROY signal inh -44.
Screening O=C1CCCN1C(=O)CSc1ncnc2sccc12 returned TWEAK-Fn14 inh -7, CF NFkB block 3, KKLEB tox 15, HIF-2a inh -17, Peg3 prom inh 5 and TROY signal inh -35.
Screening COc1ccc(N=C2NC(=O)/C(=C/c3ccc(O)c(OC)c3)S2)cc1 returned TWEAK-Fn14 inh 44, CF NFkB block 57*, KKLEB tox -7, HIF-2a inh 12, Peg3 prom inh 37 and TROY signal inh 8.
`COc1cccc(C(=O)NCC(=O)OCC(=O)Nc2ncc(Cl)cc2Cl)c1` gave TWEAK-Fn14 inh 88*, CF NFkB block 15, KKLEB tox -19, HIF-2a inh 7, Peg3 prom inh 12 and TROY signal inh -9.
`O=C(Nc1cc(Sc2nc3ccccc3s2)cc([N+](=O)[O-])c1)c1cccc(F)c1F` gave TWEAK-Fn14 inh 58*, CF NFkB block 12, KKLEB tox -6, HIF-2a inh 10, Peg3 prom inh 21 and TROY signal inh 24.
CCN1CCN(c2cc(SC(C)C)nc(-c3ccc(OC)cc3)n2)CC1 was read as TWEAK-Fn14 inh -9, CF NFkB block 1, KKLEB tox -5, HIF-2a inh 8, Peg3 prom inh 53* and TROY signal inh -6.
Screening O=C(c1ccc(S(=O)(=O)N2CCCCC2)cc1)N1CCN(CCN2C(=O)c3cccc4cccc(c34)C2=O)CC1 returned TWEAK-Fn14 inh 54*, CF NFkB block -27, KKLEB tox -10, HIF-2a inh -14, Peg3 prom inh 68* and TROY signal inh 51*.
COc1ccc(/C=N/Nc2nc(C)c([N+](=O)[O-])c(N(C)c3ccccc3)n2)cc1OC was read as TWEAK-Fn14 inh 82*, CF NFkB block 0, KKLEB tox 7, HIF-2a inh 8 and Peg3 prom inh 13.

Screens (PubChem BioAssay)
